Ten compounds from PubChem BioAssay (NCI) can be followed below.

Assay [1] can be described thus: NCI Yeast Anticancer Drug Screen. Data for the rad50 strain (AID 155).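 Note: 0% = growth of vehicle-only cultures of the same strain.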 To be noted: S. cerevisiae rad50 strain growth inhibition, stronger effect = higher value. In outline:
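A DNA repair-deficient yeast mutant serves as the test organism; compound-induced growth inhibition is calculated against vehicle-treated cells.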

The nature of assay [2]: NCI Yeast Anticancer Drug Screen. Data for the mec2-1 strain (AID 157). To be noted: S. cerevisiae mec2-1 strain, stronger effect = higher value. In outline:
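Cells of the genetically defined mec2-1 yeast strain are incubated with test compound. Inhibition of growth is calculated against vehicle-treated controls.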

A short description of assay [3]: NCI Yeast Anticancer Drug Screen. Data for the sgs1 mgt1 strain (AID 161).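 Note: 0% = growth of cultures given vehicle only.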 To be noted: S. cerevisiae sgs1 mgt1 strain, stronger effect = higher value. In outline:
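Mutant yeast exposed to compound; growth scored against vehicle-only wells.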

Assay [4] can be described thus: NCI Yeast Anticancer Drug Screen. Data for the cln2 rad14 strain (AID 165).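 Note: 0% = growth equal to vehicle treated cultures.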 To be noted: S. cerevisiae cln2 rad14 strain, stronger effect = higher value. The method in brief:
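The screen exposed genetically defined yeast (cln2 rad14) to test compounds and scored growth inhibition relative to vehicle-treated controls.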

A short description of assay [5]: NCI Yeast Anticancer Drug Screen. Data for the bub3 strain (AID 167). Conditions: S. cerevisiae bub3 mutant strain, stronger effect = higher value. The method in brief:
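Inhibition values come from growth of compound-treated mutant yeast normalised to vehicle-treated controls.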

The nature of assay [6]: NCI Yeast Anticancer Drug Screen. Data for the mlh1 rad18 strain (AID 175). To be noted: S. cerevisiae mlh1 rad18 strain growth inhibition, stronger effect = higher value. In outline:
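Compound-treated yeast growth, normalised to vehicle controls. Strain bears defined DNA repair mutations.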

The mark [7] stands for this setting: at 5.0 µM (retest, dose inferred, filed as 0.5).
Setting [8] is: at 50.0 µM (retest, dose inferred, filed as 5.0).

The panel holds about 79,000 compounds, 15% with a hit somewhere; the sample as a whole holds those more often. Unmarked numbers belong to inactive results. Active and inactive are the calls of the source. Cut-off read from the data, not from the text of the source: active = growth inhibition above about 70%; inactive = the rest.

In the case of `O=C(O)c1ccc2c3c(ncnc13)-c1ccccc1C2=O`, the growth inhibition was 22% in assay [1] (setting [7]); 96% (active) in assay [1] (setting [8]); 62% in assay [1] (at 50.0 µM); 43% in assay [2] (setting [7]); 98% (active) in assay [2] (setting [8]); 45% in assay [2] (at 50.0 µM). Also, the growth inhibition was 10% in assay [3] (setting [7]); 86% (active) in assay [3] (setting [8]); 61% in assay [3] (at 50.0 µM); 36% in assay [4] (setting [7]); 88% (active) in assay [4] (setting [8]); 34.5% in assay [4] (at 50.0 µM). For the same compound, the growth inhibition in assay [5] (setting [7]) was 36%; in assay [5] (setting [8]), 90% (active); in assay [5] (at 50.0 µM), 55.5%; in assay [6] (setting [7]), 28%; in assay [6] (setting [8]) it was 98% (active); in assay [6] (at 50.0 µM), 74.6% (active).
For `CSc1ccc(/C=N/NC(N)=S)cc1`, the growth inhibition in assay [1] (setting [7]) is -150%; in assay [1] (setting [8]) it was -19%; in assay [1] (at 50.0 µM), 91% (active); in assay [2] (setting [7]), -53%; in assay [2] (setting [8]) it was -4%; in assay [2] (at 50.0 µM) it was 76% (active). For the same compound, the growth inhibition was -65% in assay [3] (setting [7]); 12% in assay [3] (setting [8]); 81.3% (active) in assay [3] (at 50.0 µM); -65% in assay [4] (setting [7]); -19% in assay [4] (setting [8]); 43.7% in assay [4] (at 50.0 µM). In addition, the growth inhibition in assay [5] (setting [7]) is -63%; in assay [5] (setting [8]), -3%; in assay [5] (at 50.0 µM), 86.5% (active); in assay [6] (setting [7]) it was -119%; in assay [6] (setting [8]), 1%; in assay [6] (at 50.0 µM), 84.7% (active).
Turning to `CSc1cc(C(=O)O)nc(N)n1`, the growth inhibition in assay [1] (setting [7]) was 4%; in assay [1] (setting [8]), -4%; in assay [1] (at 50.0 µM) it was -5.65%; in assay [2] (setting [7]) it was 6%; in assay [2] (setting [8]), 0%; in assay [2] (at 50.0 µM), 5%. Also, the growth inhibition in assay [3] (setting [7]) was 5%; in assay [3] (setting [8]), -1%; in assay [3] (at 50.0 µM), -21.6%; in assay [4] (setting [7]), 8%; in assay [4] (setting [8]), -1%; in assay [4] (at 50.0 µM) it was 28.1%. The growth inhibition was 3% in assay [5] (setting [7]); -4% in assay [5] (setting [8]); -17.1% in assay [5] (at 50.0 µM); 4% in assay [6] (setting [7]); -4% in assay [6] (setting [8]); -12.3% in assay [6] (at 50.0 µM).
Take `CCCCN(C)C(=S)N/N=C(\C)c1ccccn1`: the growth inhibition in assay [1] (setting [7]) is 56%; in assay [1] (setting [8]) it was 99% (active); in assay [1] (at 50.0 µM), 99.5% (active); in assay [2] (setting [7]), 73% (active); in assay [2] (setting [8]) it was 100% (active); in assay [2] (at 50.0 µM), 99.8% (active). Besides, the growth inhibition in assay [3] (setting [7]) was 97% (active); in assay [3] (setting [8]) it was 99% (active); in assay [3] (at 50.0 µM) it was 99.7% (active); in assay [4] (setting [7]), 95% (active); in assay [4] (setting [8]), 98% (active); in assay [4] (at 50.0 µM), 99.5% (active). In addition, the growth inhibition in assay [5] (setting [7]) was 92% (active); in assay [5] (setting [8]), 99% (active); in assay [5] (at 50.0 µM), 99.5% (active); in assay [6] (setting [7]), 98% (active); in assay [6] (setting [8]), 99% (active); in assay [6] (at 50.0 µM), 99.7% (active).
For `CC(=O)Nc1ccc2c(c1)C(=O)c1cccc(F)c1-2`, the growth inhibition in assay [1] (setting [7]) was 6%; in assay [1] (setting [8]), 93% (active); in assay [1] (at 50.0 µM), 90% (active); in assay [2] (setting [7]), -2%; in assay [2] (setting [8]), 54%; in assay [2] (at 50.0 µM) it was 25.8%. The growth inhibition in assay [3] (setting [7]) is -4%; in assay [3] (setting [8]) it was 69%; in assay [3] (at 50.0 µM), 51.2%; in assay [4] (setting [7]) it was -2%; in assay [4] (setting [8]), 38%; in assay [4] (at 50.0 µM) it was 12%. Moreover, the growth inhibition in assay [5] (setting [7]) is 1%; in assay [5] (setting [8]) it was 17%; in assay [5] (at 50.0 µM), 12.2%; in assay [6] (setting [7]), 3%; in assay [6] (setting [8]), 82% (active); in assay [6] (at 50.0 µM), 45.9%.
Consider `CCCCCCCCCCCCCCCCCO`, for which the growth inhibition in assay [1] (setting [7]) is -4%; in assay [1] (setting [8]), 6%; in assay [1] (at 50.0 µM) it was 71% (active); in assay [2] (setting [7]) it was -3%; in assay [2] (setting [8]) it was -7%; in assay [2] (at 50.0 µM) it was 63.3%. Besides, the growth inhibition in assay [3] (setting [7]) was -3%; in assay [3] (setting [8]) it was 7%; in assay [3] (at 50.0 µM), 50%; in assay [4] (setting [7]) it was -1%; in assay [4] (setting [8]) it was -5%; in assay [4] (at 50.0 µM), -15.6%. The growth inhibition was 10% in assay [5] (setting [7]); 8% in assay [5] (setting [8]); 75.2% (active) in assay [5] (at 50.0 µM); -9% in assay [6] (setting [7]); -3% in assay [6] (setting [8]); 77.8% (active) in assay [6] (at 50.0 µM).
As for `CCOC(=O)CC(NC(=O)c1[nH]cnc1/N=N/N(C)C)C(=O)OCC` (stereo not given), the growth inhibition is -24% in assay [1] (setting [7]); 95% (active) in assay [1] (setting [8]); 89.1% (active) in assay [1] (at 50.0 µM); -8% in assay [2] (setting [7]); 97% (active) in assay [2] (setting [8]); 91.5% (active) in assay [2] (at 50.0 µM). Moreover, the growth inhibition was -16% in assay [3] (setting [7]); 95% (active) in assay [3] (setting [8]); 90.6% (active) in assay [3] (at 50.0 µM); -11% in assay [4] (setting [7]); 96% (active) in assay [4] (setting [8]); 91% (active) in assay [4] (at 50.0 µM). Moreover, the growth inhibition in assay [5] (setting [7]) is -12%; in assay [5] (setting [8]), 97% (active); in assay [5] (at 50.0 µM) it was 91.8% (active); in assay [6] (setting [7]), -24%; in assay [6] (setting [8]) it was 97% (active); in assay [6] (at 50.0 µM), 78% (active).
Turning to `O=C1NOCC1N=Cc1cc(Cl)ccc1O` (stereo not given), the growth inhibition in assay [1] (setting [7]) was 9%; in assay [1] (setting [8]), 65%; in assay [1] (at 50.0 µM) it was 75.8% (active); in assay [2] (setting [7]), 3%; in assay [2] (setting [8]), 30%; in assay [2] (at 50.0 µM), 16.9%. Further, the growth inhibition is -7% in assay [3] (setting [7]); 35% in assay [3] (setting [8]); 26.9% in assay [3] (at 50.0 µM); 0% in assay [4] (setting [7]); 38% in assay [4] (setting [8]); 23.4% in assay [4] (at 50.0 µM). For the same compound, the growth inhibition in assay [5] (setting [7]) was 6%; in assay [5] (setting [8]) it was 61%; in assay [5] (at 50.0 µM), 58.9%; in assay [6] (setting [7]) it was 9%; in assay [6] (setting [8]), 78% (active); in assay [6] (at 50.0 µM), 84% (active).
For `CCCCCCCCCCCCCCCCOP(=O)([O-])OCC[N+](C)(C)C`, the growth inhibition in assay [1] (setting [7]) is 99% (active); in assay [1] (setting [8]), 99% (active); in assay [1] (at 50.0 µM), 99.8% (active); in assay [2] (setting [7]), 99% (active); in assay [2] (setting [8]), 100% (active); in assay [2] (at 50.0 µM), 99.6% (active). Also, the growth inhibition in assay [3] (setting [7]) was 66%; in assay [3] (setting [8]), 100% (active); in assay [3] (at 50.0 µM), 99.6% (active); in assay [4] (setting [7]), 97% (active); in assay [4] (setting [8]) it was 99% (active); in assay [4] (at 50.0 µM), 99.2% (active). The growth inhibition was 99% (active) in assay [5] (setting [7]); 99% (active) in assay [5] (setting [8]); 99.7% (active) in assay [5] (at 50.0 µM); 98% (active) in assay [6] (setting [7]); 99% (active) in assay [6] (setting [8]); 99.8% (active) in assay [6] (at 50.0 µM).
With `COC1(OC)OC2=C(OC1(OC)OC)c1ccccc1C2=O`, the growth inhibition in assay [1] (setting [7]) was 8%; in assay [1] (setting [8]) it was 12%; in assay [1] (at 50.0 µM), 37.9%; in assay [2] (setting [7]) it was 9%; in assay [2] (setting [8]), 14%; in assay [2] (at 50.0 µM), -13.1%. The growth inhibition in assay [3] (setting [7]) is 5%; in assay [3] (setting [8]), 7%; in assay [3] (at 50.0 µM), -11.8%; in assay [4] (setting [7]) it was 5%; in assay [4] (setting [8]) it was 3%; in assay [4] (at 50.0 µM), -15.2%. Besides, the growth inhibition in assay [5] (setting [7]) is 4%; in assay [5] (setting [8]), 8%; in assay [5] (at 50.0 µM), -16.6%; in assay [6] (setting [7]), 14%; in assay [6] (setting [8]) it was 12%; in assay [6] (at 50.0 µM) it was -55.2%.
